Reference: paper PMC5700166
Residue numbers refer to the chain shown, from its start.

How the values were obtained:
Assay in all cases: protein-binding microarray (PBM); PBM: ~300 nM protein, 6 mM HEPES pH 7.8, 80 mM KCl, 0.5 mM EDTA, 0.5 mM EGTA, 6% glycerol, 35 ng/ul poly-dIdC, 1% milk, 1 h, room temperature; Ap Aiptasia and Nv Nematostella (sea anemones) / Co Capsaspora / Aq Amphimedon (sponge) / Dm Drosophila / Hu human; RHD is the Rel homology domain; high values mean tight binding
Conditions in all cases: dsDNA, one strand shown
GST-Ap-NF-kB RHD = molecular target: T1, GST-Ap-NF-kB RHD (Exaiptasia pallida (Aiptasia), UniProt A0A913YAJ5 2-422)
T1 sequence: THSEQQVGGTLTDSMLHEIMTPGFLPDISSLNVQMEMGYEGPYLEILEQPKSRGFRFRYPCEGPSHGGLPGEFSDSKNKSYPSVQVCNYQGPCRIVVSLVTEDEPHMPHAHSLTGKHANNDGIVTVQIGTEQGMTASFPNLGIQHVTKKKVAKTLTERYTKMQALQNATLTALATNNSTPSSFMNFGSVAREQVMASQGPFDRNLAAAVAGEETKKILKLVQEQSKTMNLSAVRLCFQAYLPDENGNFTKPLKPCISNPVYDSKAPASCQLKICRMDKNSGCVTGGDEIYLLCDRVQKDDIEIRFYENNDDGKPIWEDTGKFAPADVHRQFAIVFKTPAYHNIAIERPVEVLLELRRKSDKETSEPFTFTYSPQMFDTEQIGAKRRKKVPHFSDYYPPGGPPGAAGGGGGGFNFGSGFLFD

[1] = molecular target: T2, GST-Nv-NF-kB (Cys allele) (Nematostella vectensis, UniProt E5G601 2-411)
T2 sequence: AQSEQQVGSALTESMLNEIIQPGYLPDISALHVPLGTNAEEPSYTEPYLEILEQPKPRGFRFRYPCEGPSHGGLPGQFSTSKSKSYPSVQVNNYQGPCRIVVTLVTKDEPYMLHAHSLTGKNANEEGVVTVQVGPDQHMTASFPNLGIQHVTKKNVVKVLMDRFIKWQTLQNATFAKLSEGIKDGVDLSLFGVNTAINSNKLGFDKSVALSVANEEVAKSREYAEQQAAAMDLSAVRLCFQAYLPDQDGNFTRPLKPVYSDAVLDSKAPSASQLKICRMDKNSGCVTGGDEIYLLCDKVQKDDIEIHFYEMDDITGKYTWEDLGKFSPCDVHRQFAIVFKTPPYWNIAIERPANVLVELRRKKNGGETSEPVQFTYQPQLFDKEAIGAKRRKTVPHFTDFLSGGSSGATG

[2] = molecular target: T3, GST-Nv-NF-kB (Ser allele) (Nematostella vectensis, UniProt A7UNT2 2-411)
T3 sequence: T2 sequence with Q21R, C66S, S207N, E215Q, V217A, E225K, A268E, D399E

GST-Co-NF-kB = molecular target: T4, GST-Co-NF-kB (Capsaspora owczarzaki, UniProt F1ARL5 200-546)
T4 sequence: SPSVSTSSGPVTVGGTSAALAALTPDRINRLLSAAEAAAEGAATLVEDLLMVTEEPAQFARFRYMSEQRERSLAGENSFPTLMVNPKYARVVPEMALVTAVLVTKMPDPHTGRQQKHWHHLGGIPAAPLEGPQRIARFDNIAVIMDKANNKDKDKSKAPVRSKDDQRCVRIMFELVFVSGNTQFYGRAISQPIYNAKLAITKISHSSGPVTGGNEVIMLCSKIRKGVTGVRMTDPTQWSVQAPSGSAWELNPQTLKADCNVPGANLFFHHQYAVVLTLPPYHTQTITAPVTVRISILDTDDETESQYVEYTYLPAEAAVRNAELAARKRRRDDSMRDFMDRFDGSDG

GST-Dm-Relish = molecular target: T5, GST-Dm-Relish (Drosophila melanogaster, UniProt Q94527 99-473)
T5 sequence: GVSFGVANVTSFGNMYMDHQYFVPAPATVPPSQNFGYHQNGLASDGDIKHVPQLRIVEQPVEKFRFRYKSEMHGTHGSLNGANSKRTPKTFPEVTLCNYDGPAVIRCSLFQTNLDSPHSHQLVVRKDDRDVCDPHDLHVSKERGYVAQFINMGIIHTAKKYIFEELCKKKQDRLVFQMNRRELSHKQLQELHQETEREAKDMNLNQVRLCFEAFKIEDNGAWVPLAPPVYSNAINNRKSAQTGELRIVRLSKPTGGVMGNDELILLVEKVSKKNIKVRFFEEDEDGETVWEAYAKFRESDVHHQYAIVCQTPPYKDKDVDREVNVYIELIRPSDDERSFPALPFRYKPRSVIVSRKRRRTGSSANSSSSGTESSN

GST-Aq-NF-kB = molecular target: T6, GST-Aq-NF-kB (Amphimedon queenslandica, UniProt A9Y5G7 2-389)
T6 sequence: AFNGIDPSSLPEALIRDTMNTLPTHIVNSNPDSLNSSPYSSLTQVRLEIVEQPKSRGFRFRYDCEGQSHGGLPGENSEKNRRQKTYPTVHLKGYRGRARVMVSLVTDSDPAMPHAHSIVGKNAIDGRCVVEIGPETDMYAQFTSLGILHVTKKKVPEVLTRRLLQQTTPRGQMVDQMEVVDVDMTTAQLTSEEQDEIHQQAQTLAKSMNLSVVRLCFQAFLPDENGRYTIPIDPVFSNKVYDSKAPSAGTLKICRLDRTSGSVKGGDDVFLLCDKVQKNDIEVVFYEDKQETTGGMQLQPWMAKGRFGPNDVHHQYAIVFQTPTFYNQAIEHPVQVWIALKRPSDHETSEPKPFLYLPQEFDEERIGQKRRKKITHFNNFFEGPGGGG

GST-Hu-p50 = GST-Hu-p50 (Homo sapiens, UniProt P19838 7-356)
Chain of GST-Hu-p50 (P19838 7-356): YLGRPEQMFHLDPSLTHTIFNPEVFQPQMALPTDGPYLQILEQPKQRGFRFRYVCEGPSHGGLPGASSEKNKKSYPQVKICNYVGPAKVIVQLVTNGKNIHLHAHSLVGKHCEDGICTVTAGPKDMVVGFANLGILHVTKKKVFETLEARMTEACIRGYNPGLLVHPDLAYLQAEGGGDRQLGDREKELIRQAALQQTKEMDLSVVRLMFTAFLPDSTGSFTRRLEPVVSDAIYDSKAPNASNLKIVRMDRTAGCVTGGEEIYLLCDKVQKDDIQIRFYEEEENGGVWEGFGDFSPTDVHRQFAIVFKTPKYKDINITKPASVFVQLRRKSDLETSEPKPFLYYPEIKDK

Row | Sequence | binding signal (GST-Ap-NF-kB RHD) | binding signal [1] | binding signal [2] | binding signal (GST-Co-NF-kB) | binding signal (GST-Dm-Relish) | binding signal (GST-Aq-NF-kB) | binding signal (GST-Hu-p50)
1 | CCGATTAACATCAGAAAACCCCCTGATGTTAATCGGGTCTTGATTCGCTTGACGCTGCTG | 10.8 z-score | 10 z-score | 11 z-score | 4.05 z-score | 10 z-score | 8.84 z-score | 8.24 z-score
2 | CCGATTAACATCAAGGGAACTCCTGATGTTAATCGGGTCTTGATTCGCTTGACGCTGCTG | 3.72 z-score | 3.17 z-score | 1.27 z-score | 1.28 z-score | 5.67 z-score | 4.45 z-score | 2.28 z-score
3 | CCGATTAACATCAGGGAAAACAATGATGTTAATCGGGTCTTGATTCGCTTGACGCTGCTG | 3.05 z-score | 4.96 z-score | 6.37 z-score | 5.48 z-score | 1.47 z-score | 3.34 z-score | 3.66 z-score
4 | CCGATTAACATCAGGGGAAATTATGATGTTAATCGGGTCTTGATTCGCTTGACGCTGCTG | 8.88 z-score | 10.5 z-score | 12.1 z-score | 9.24 z-score | 6.62 z-score | 7.99 z-score | 6.95 z-score
5 | CCGATTAACATCAAGAATCCCCCTGATGTTAATCGGGTCTTGATTCGCTTGACGCTGCTG | 9.83 z-score | 9.82 z-score | 10.5 z-score | 6.36 z-score | 9.1 z-score | 7.61 z-score | 7.83 z-score
6 | CCGATTAACATCAGGGACTGCCCTGATGTTAATCGGGTCTTGATTCGCTTGACGCTGCTG | 4.31 z-score | 4.95 z-score | 3.06 z-score | 1.04 z-score | 4.22 z-score | 7.19 z-score | 4.14 z-score
7 | CCGATTAACATCACGGGAACACCTGATGTTAATCGGGTCTTGATTCGCTTGACGCTGCTG | 1.81 z-score | 1.11 z-score | 1.02 z-score | 1.95 z-score | 4.06 z-score | 2.73 z-score | 1.28 z-score
8 | CCGATTAACATCAAAACTCCCCGTGATGTTAATCGGGTCTTGATTCGCTTGACGCTGCTG | 7.7 z-score | 6.47 z-score | 6.9 z-score | 5.87 z-score | 7.5 z-score | 6.24 z-score | 5.74 z-score
9 | CCGATTAACATCAAAATACTCCCTGATGTTAATCGGGTCTTGATTCGCTTGACGCTGCTG | 5.1 z-score | 4.6 z-score | 4.49 z-score | 2.79 z-score | 1.83 z-score | 4.2 z-score | 3.64 z-score
10 | CCGATTAACATCAGGGAAAATACTGATGTTAATCGGGTCTTGATTCGCTTGACGCTGCTG | 3.76 z-score | 6.09 z-score | 6.82 z-score | 4.49 z-score | 4.93 z-score | 5.71 z-score | 4.76 z-score
11 | CCGATTAACATCAGGGAATTTACTGATGTTAATCGGGTCTTGATTCGCTTGACGCTGCTG | 4.29 z-score | 6.69 z-score | 6.33 z-score | 3.89 z-score | 6.87 z-score | 6.82 z-score | 5.14 z-score
12 | CCGATTAACATCAGGGATTACCCTGATGTTAATCGGGTCTTGATTCGCTTGACGCTGCTG | 8.01 z-score | 10 z-score | 7.06 z-score | 2.89 z-score | 9.47 z-score | 8.71 z-score | 4.78 z-score
13 | CCGATTAACATCAGGGGCCCCCCTGATGTTAATCGGGTCTTGATTCGCTTGACGCTGCTG | 7.09 z-score | 3.78 z-score | 2.88 z-score | 3.01 z-score | 7.07 z-score | 7.54 z-score | 4.57 z-score
14 | CCGATTAACATCAGGGGGGAAGATGATGTTAATCGGGTCTTGATTCGCTTGACGCTGCTG | 4.86 z-score | 5.5 z-score | 5.9 z-score | 7.62 z-score | 3.64 z-score | 4.85 z-score | 4.98 z-score
15 | CCGATTAACATCAGGGGAAGTCATGATGTTAATCGGGTCTTGATTCGCTTGACGCTGCTG | 5.98 z-score | 7.2 z-score | 7.6 z-score | 4.69 z-score | 6.43 z-score | 6.01 z-score | 5.27 z-score
16 | CCGATTAACATCACCGGGGATAGTGATGTTAATCGGGTCTTGATTCGCTTGACGCTGCTG | 3.55 z-score | 2.68 z-score | 3.34 z-score | 3.83 z-score | 2.1 z-score | 1.82 z-score | 2.98 z-score
17 | CCGATTAACATCACCGTTCCCCCTGATGTTAATCGGGTCTTGATTCGCTTGACGCTGCTG | 6.48 z-score | 5.21 z-score | 6.93 z-score | 6.76 z-score | 2.76 z-score | 4.51 z-score | 5.25 z-score
18 | CCGATTAACATCACTTTTCCCCCTGATGTTAATCGGGTCTTGATTCGCTTGACGCTGCTG | 6.53 z-score | 7.4 z-score | 8.95 z-score | 10.8 z-score | 3.73 z-score | 5.27 z-score | 6.51 z-score
19 | CCGATTAACATCAAGGGGGGAATTGATGTTAATCGGGTCTTGATTCGCTTGACGCTGCTG | 7.34 z-score | 7.02 z-score | 7.25 z-score | 7.24 z-score | 5.11 z-score | 5.89 z-score | 6.3 z-score
20 | CCGATTAACATCAAAAATACCCTTGATGTTAATCGGGTCTTGATTCGCTTGACGCTGCTG | 5.7 z-score | 9.05 z-score | 7.74 z-score | 1.68 z-score | 7.04 z-score | 7.5 z-score | 6.41 z-score
21 | CCGATTAACATCAGGGGAAACGATGATGTTAATCGGGTCTTGATTCGCTTGACGCTGCTG | 4.89 z-score | 6.2 z-score | 8.83 z-score | 6.65 z-score | 1.87 z-score | 3.92 z-score | 4.62 z-score
22 | CCGATTAACATCACCAACCCCCCTGATGTTAATCGGGTCTTGATTCGCTTGACGCTGCTG | 5.65 z-score | 3.47 z-score | 4.4 z-score | 3.02 z-score | 5.37 z-score | 3.88 z-score | 4.51 z-score
23 | CCGATTAACATCAGGGAACTCCCTGATGTTAATCGGGTCTTGATTCGCTTGACGCTGCTG | 8.33 z-score | 10.6 z-score | 6.92 z-score | 3.39 z-score | 9 z-score | 9.76 z-score | 6.16 z-score
24 | CCGATTAACATCAAAAATTTCCCTGATGTTAATCGGGTCTTGATTCGCTTGACGCTGCTG | 5.61 z-score | 8.92 z-score | 8.77 z-score | 5.47 z-score | 6.05 z-score | 7.58 z-score | 5.67 z-score
